For 8 compounds, growth results are on record in PubChem BioAssay (NCI).

Compounds without any hit were thinned out: in the full panel of roughly 83,000, 20% have a hit.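 Each cell line was grown in a 96-well plate and treated with one concentration of compound for 48 hours. Values below 10 were considered active.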 A number with no mark means an inactive call. The source made the active and inactive calls.

Assay in all cases: NCI-60 one-dose screen, 48 h (100 = growth as untreated, 0 = no growth, -100 = all killed)
Common to all, as to details: 10 µM

Test [1] deals with NCI-H23 lung.
Test [2] deals with NCI-H226 lung.
Test [3] has as its system NCI-H322M lung.
The subject of test [4] is HOP-62 NSCLC.
The subject of test [5] is HOP-92 NSCLC.
The subject of test [6] is NCI-H522 lung.
In test [7] the test system is A549/ATCC NSCLC.
For test [8], the system named is 786-0 renal.
Test [9] relates to COLO 205 colon.
In test [10] the test system is DU-145 prostate.
In test [11] the test system is K-562 leukemia.
Test [12] has as its system MALME-3M melanoma.
Test [13] has as its system MDA-MB-231 breast.
The test system of test [14] is RXF 393 renal.
Test [15] relates to SF-268 CNS.
The subject of test [16] is SF-295 CNS.
Test [17] deals with SF-539 CNS.
The test system of test [18] is UACC-257 melanoma.
In test [19] the test system is M14 melanoma.

Turning to `Cc1cc(Nc2cccc(F)c2)nc(NCc2ccccc2)n1`, the growth in [1] was -2.43% (active); in [2], 40.4%; in test [3], 63.2%; in test [4], 70.5%; in test [5], -2.56% (active); in test [6], 6.89% (active). Besides, the growth in [7] was 16.2%; in [8], 45.7%; in [9], 8.24% (active); in test [10], 22.8%; in test [11], 13.3%; in [12], 43.9%. Further, the growth is 20.9% in test [13]; 76.6% in test [14]; 40.4% in test [15]; 16.7% in [16]; 56.8% in [17]; 29.8% in test [18]. Moreover, the growth in test [19] was 28.5%.
As to `C=CCn1c(C)nc2cc(Nc3nc(Nc4ccc5nc(C)n(CC=C)c5c4)c4ccccc4n3)ccc21`, the growth in [1] was -69.2% (active); in [2] it was -47.1% (active); in test [3], -92.2% (active); in [4], -99.5% (active); in [5] it was -79% (active); in test [6], -94.8% (active). Moreover, the growth is -67.1% (active) in test [7]; -70.6% (active) in [8]; -100% (active) in [9]; -96% (active) in [10]; -27.7% (active) in test [11]; -68.3% (active) in test [12]. In addition, the growth in test [13] is -85.8% (active); in test [14] it was -97.4% (active); in test [15] it was -69.8% (active); in test [16], -86.6% (active); in test [17], -95.8% (active); in test [18], -79.8% (active). The growth in test [19] was -88% (active).
`Nc1ncncc1-c1ccc(F)cc1`: the growth in [1] is 108%; in [2], 108%; in [3], 108%; in test [4] it was 105%; in test [5], 95.9%; in test [6], 119%. Besides, the growth in [7] was 106%; in test [8] it was 104%; in test [9], 114%; in [10] it was 115%; in test [11], 109%; in test [12], 112%. The growth was 127% in test [13]; 109% in test [14]; 112% in [15]; 100% in test [16]; 95.6% in [17]; 118% in test [18]. Also, the growth in test [19] was 107%.
Turning to `COc1ccc2nc(NC(=O)Nc3c(F)cccc3F)sc2c1`, the growth in [1] is 105%; in test [2], 94%; in [3], 99.5%; in test [4], 106%; in test [5], 93.1%; in test [6], 96.8%. The growth in test [7] is 96.3%; in test [8] it was 94.3%; in test [9], 125%; in test [10], 105%; in test [11], 94.5%; in test [12] it was 105%. Further, the growth is 119% in test [13]; 106% in test [14]; 109% in [15]; 102% in test [16]; 104% in [17]; 102% in test [18]. In addition, in test [19], the growth is 104%.
As for `COc1cccc(-c2nnc(COc3ccc(-c4nc5ccccc5[nH]4)cc3OC)o2)c1`, the growth in test [1] is 92.7%; in [2] it was 105%; in [3] it was 97.6%; in test [4], 108%; in [5] it was 93.8%; in [6], 96.7%. In addition, the growth was 97.1% in [7]; 96.2% in test [8]; 85.4% in test [9]; 98.9% in test [10]; 55.5% in test [11]; 89.9% in test [12]. In addition, the growth is 91.7% in test [13]; 104% in test [14]; 103% in test [15]; 101% in test [16]; 104% in test [17]; 109% in [18]. In addition, the growth in test [19] is 103%.
On to `COc1cc(OC)cc(-c2ccc(-c3ccc(C(=N)N)cn3)o2)c1`, for which the growth in [1] was 61.6%; in test [2] it was 60.7%; in [3], 2.03% (active); in test [4], 6.78% (active); in test [5] it was -21.8% (active); in test [6] it was -50.7% (active). Also, the growth in test [7] was 4.73% (active); in [8] it was -40.2% (active); in [9], -56.9% (active); in [10], 21.6%; in test [11] it was -59.9% (active); in [12] it was -79.9% (active). The growth in test [13] was -83.2% (active); in test [14] it was -69.9% (active); in test [15], -20.3% (active); in test [16], -70.5% (active); in test [17], -69.1% (active); in [18], -80.6% (active). The growth in test [19] is -77.9% (active).
As to `O=C(Nc1ccc(OS(=O)(=O)Cc2ccccc2)cc1)C12CC3CC(CC(C3)C1)C2`, the growth was 84.8% in test [1]; 90.3% in [2]; 95.3% in [3]; 79.3% in [4]; 59.9% in test [5]; 81.6% in test [6]. Also, the growth was 94.1% in [8]; 27.4% in test [9]; 87.4% in test [10]; 13.1% in test [11]; 91.8% in test [12]; 78.7% in [13]. Moreover, the growth in test [14] is 99%; in test [15], 84.6%; in test [16] it was 60.3%; in [17] it was 86.1%; in [18], 99%; in test [19], 77.4%.
`O=C(OCC1OC(n2cc(C(F)(F)F)c(=O)[nH]c2=O)CC1OC(=O)c1ccc([N+](=O)[O-])cc1)c1ccc([N+](=O)[O-])cc1` (stereo not given): the growth in [1] is 90.9%; in test [2], 72.5%; in [3], 91.2%; in [4] it was 75.9%; in test [5], 69.9%; in test [6], 76.6%. The growth in [7] was 69.6%; in test [8], 18.9%; in test [9], 87.8%; in test [10], 30.3%; in test [11], 62%; in [13] it was 95.3%. Further, the growth in test [14] is 80.3%; in test [15] it was 55.6%; in test [16] it was 63.5%; in test [17], 18.3%; in test [18], 38.4%; in test [19], -17.6% (active).
